Test systems include EKVX NSCLC; SN12C renal; UO-31 renal; ACHN renal; CAKI-1 renal; A498 renal; CCRF-CEM leukemia; MOLT-4 leukemia; SR leukemia; RPMI-8226 leukemia; OVCAR-8 ovarian; OVCAR-5 ovarian; OVCAR-4 ovarian; SK-OV-3 ovarian; IGROV1 ovarian; OVCAR-3 ovarian; HS 578T breast; NCI/ADR-RES ovarian; T-47D breast.
What all share (experiment): NCI-60 one-dose screen, 48 h (100 = growth as untreated, 0 = no growth, -100 = all killed)
What all share (conditions): 10 µM unless noted

The panel holds about 83,000 compounds, 20% with a hit somewhere; the sample as a whole holds those more often.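 96-well plates, one dose, 48 hours. Percent growth reported; active if below 10.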 Unmarked numbers belong to inactive results. Calls of active or inactive are those of the source.

On to `CN(C)S(=O)(=O)c1oc(-c2ccccc2)nc1C#N`, for which the growth was 78.3% in the test on EKVX NSCLC; 72.4% with SN12C renal; -51% (active) with UO-31 renal; -83.9% (active) in the test with ACHN renal; 53.7% in the test with CAKI-1 renal; 65.6% in the test with A498 renal. The growth is 1.79% (active) with CCRF-CEM leukemia; -13.1% (active) in the test on MOLT-4 leukemia; -19.7% (active) with SR leukemia; 76% in the test with RPMI-8226 leukemia; 94.4% in the test on OVCAR-8 ovarian; 100% in the test on OVCAR-5 ovarian. The growth was 99.7% with OVCAR-4 ovarian; 136% with SK-OV-3 ovarian; 38.8% in the test on IGROV1 ovarian; 62.4% with OVCAR-3 ovarian; 107% in the test with HS 578T breast; 107% in the test on NCI/ADR-RES ovarian. Moreover, the growth in the test on T-47D breast is 59.6%.

Take `CCOC(=O)c1c(Nc2ccccc2)nn2c(N)c(C#N)c(-c3ccc(OC)cc3)nc12`: the growth is 69.2% with EKVX NSCLC; 86.6% with SN12C renal; 76.7% in the test with UO-31 renal; 38.5% in the test with ACHN renal; 52.8% in the test with CAKI-1 renal; 75.5% with A498 renal. In addition, the growth was 89.3% with CCRF-CEM leukemia; 94.7% in the test with MOLT-4 leukemia; 88.7% in the test on RPMI-8226 leukemia; 66.1% in the test with OVCAR-8 ovarian; 101% in the test on OVCAR-5 ovarian; 35.9% in the test with OVCAR-4 ovarian. Besides, the growth with SK-OV-3 ovarian was 55.9%; in the test with IGROV1 ovarian, 85.5%; with OVCAR-3 ovarian, 101%; in the test with HS 578T breast, 19.4%; with NCI/ADR-RES ovarian, 73.3%; with T-47D breast, 61.3%.

In the case of `OC1CCc2c(-c3ccc4ncnc(N5CCc6cc(F)c(Cl)cc65)c4c3)cncc21` (stereo not given), the growth with EKVX NSCLC is 27.1%; in the test on SN12C renal, 39.3%; with UO-31 renal it was 19%; with ACHN renal, 18.6%; with CAKI-1 renal, 22.5%; with A498 renal it was -13.1% (active). Moreover, the growth in the test on CCRF-CEM leukemia is 40.3%; with MOLT-4 leukemia, 21.9%; in the test with SR leukemia, 47.9%; with RPMI-8226 leukemia, 15.9%; in the test with OVCAR-8 ovarian, 52.9%; in the test on OVCAR-5 ovarian, 46.6%. For the same molecule, the growth in the test with OVCAR-4 ovarian was 56.1%; in the test with SK-OV-3 ovarian it was 58.1%; in the test on IGROV1 ovarian it was -13.2% (active); with OVCAR-3 ovarian, 37.6%; with HS 578T breast it was 27.8%; in the test on NCI/ADR-RES ovarian, 51.1%. For the same molecule, in the test on T-47D breast, the growth is 7.03% (active).

Turning to `CC(=O)Oc1ccccc1C(=O)Nc1ccc(C(=O)/C=C/c2cccs2)cc1`, the growth in the test with EKVX NSCLC is 103%; with SN12C renal it was 104%; in the test with UO-31 renal it was 105%; with ACHN renal it was 112%; in the test on CAKI-1 renal, 96.2%; in the test with A498 renal, 80.7%. Besides, the growth in the test on CCRF-CEM leukemia is 99.7%; in the test on MOLT-4 leukemia, 104%; in the test with SR leukemia it was 93.9%; with RPMI-8226 leukemia it was 96.2%; in the test with OVCAR-8 ovarian, 107%; with OVCAR-5 ovarian, 109%. The growth was 104% in the test on OVCAR-4 ovarian; 132% with SK-OV-3 ovarian; 116% in the test with IGROV1 ovarian; 122% in the test on OVCAR-3 ovarian; 120% with HS 578T breast; 106% with NCI/ADR-RES ovarian. Also, in the test on T-47D breast, the growth is 100%.

Take `CN(C)CCCOc1c2ccccc2nc2c1oc1ccc(Cl)cc12`: the growth in the test with EKVX NSCLC was 12.4%; in the test on SN12C renal, 12.4%; in the test with UO-31 renal it was 4.84% (active); in the test with ACHN renal, 1.64% (active); in the test on CAKI-1 renal, -6.35% (active); in the test on A498 renal, -6.15% (active). For the same molecule, the growth in the test with CCRF-CEM leukemia is 16.8%; in the test with MOLT-4 leukemia, -1.53% (active); with SR leukemia, -26.7% (active); in the test on OVCAR-8 ovarian, 16.4%; with OVCAR-5 ovarian, 12.4%; with OVCAR-4 ovarian it was 17.3%. In addition, the growth with SK-OV-3 ovarian is 20.5%; in the test on IGROV1 ovarian, -5.97% (active); in the test with OVCAR-3 ovarian, 22%; with HS 578T breast, 25.7%; in the test on NCI/ADR-RES ovarian, 3.58% (active); in the test with T-47D breast, 31.2%.

With `N#Cc1nc(-c2ccccc2)oc1S(N)(=O)=O`, the growth with EKVX NSCLC is 97.5%; in the test with SN12C renal, 49.6%; in the test on UO-31 renal, 72.3%; in the test on ACHN renal, 73%; in the test on CAKI-1 renal, 63.1%; in the test with A498 renal, 83.1%. For the same molecule, the growth in the test with CCRF-CEM leukemia is 14.6%; with MOLT-4 leukemia, 41.4%; with SR leukemia, 3.32% (active); in the test on RPMI-8226 leukemia it was 46.2%; with OVCAR-8 ovarian, 79.1%; in the test with OVCAR-5 ovarian, 74.1%. For the same molecule, the growth was 84.2% in the test with OVCAR-4 ovarian; 135% with SK-OV-3 ovarian; 49.2% in the test on IGROV1 ovarian; 77.4% in the test on OVCAR-3 ovarian; 95% in the test with HS 578T breast; 82.7% in the test with NCI/ADR-RES ovarian. In the test on T-47D breast, the growth is 64.1%.

`CN(C)CCCNc1c2ccccc2nc2c1oc1ccc(Cl)cc12`: the growth in the test with EKVX NSCLC was 43.5%; with SN12C renal, 26.6%; in the test with UO-31 renal, 39.5%; in the test on ACHN renal, 17.5%; in the test on CAKI-1 renal, 21.4%; with A498 renal, 7.63% (active). Moreover, the growth with CCRF-CEM leukemia is 24.1%; with MOLT-4 leukemia it was 3.74% (active); in the test on SR leukemia, -30.8% (active); with RPMI-8226 leukemia, 14.4%; in the test with OVCAR-8 ovarian it was 25.4%; with OVCAR-5 ovarian, 51.6%. The growth is 50.6% in the test on OVCAR-4 ovarian; 57.6% in the test with SK-OV-3 ovarian; 25.8% in the test on IGROV1 ovarian; 63.5% with OVCAR-3 ovarian; 47.7% in the test on HS 578T breast; 22% with NCI/ADR-RES ovarian. Further, the growth in the test on T-47D breast was 63.7%.

For the molecule `Fc1ccc(-c2nc(C(Cl)Cl)nc3cc(-c4ccccc4)nn23)cc1`, the growth was 0.294% (active) in the test on EKVX NSCLC; 42.5% in the test with SN12C renal; 40.9% with UO-31 renal; -52.3% (active) in the test with ACHN renal; -21.4% (active) in the test on CAKI-1 renal; -42.7% (active) in the test with A498 renal. For the same molecule, the growth is 29.9% with CCRF-CEM leukemia; 6.63% (active) with MOLT-4 leukemia; 0.553% (active) in the test with SR leukemia; 8.68% (active) in the test with RPMI-8226 leukemia; -0.748% (active) with OVCAR-8 ovarian; -12.3% (active) in the test on OVCAR-5 ovarian. The growth with OVCAR-4 ovarian was -18.6% (active); with SK-OV-3 ovarian, -28.9% (active); in the test on IGROV1 ovarian, 20.4%; with OVCAR-3 ovarian, -28.1% (active); with HS 578T breast, -7.41% (active); in the test with NCI/ADR-RES ovarian, 17.8%. Moreover, in the test on T-47D breast, the growth was 44.3%.

Values taken from PubChem BioAssay (NCI).
